{
  "source": "ChEMBL document CHEMBL3988442",
  "about": "“University of Dundee, Small-Polar-MMV Screening Library” (2021)",
  "data": [
    {"test_system": "Trypanosoma cruzi", "test": "Trypanosoma cruzi phosphomannomutase and mannose-1-phosphate guanylyltransferase assay", "format": "functional", "parameters": "scale not given: direction of the effect not stated beside the values", "settings": "10 µM", "units": {"Percent Effect": "%"}, "values": [
      {"molecule": "CCn1cnnc1CNC(=O)N1CCC(Cc2cccnc2)CC1", "Percent Effect": -4.41},
      {"molecule": "Cc1nc(CN2CCCC(NCc3c(C)nc4sccn34)C2)no1", "note": "(centres undefined)", "Percent Effect": -1.31},
      {"molecule": "Cn1nc2c(cc1=O)CN(CCc1nc3ccccc3c(=O)[nH]1)CC2", "Percent Effect": 8.23},
      {"molecule": "COc1ccc(CNC(=O)NCc2c(C)cc(C)[nH]c2=O)cc1", "Percent Effect": 0.84},
      {"molecule": "CN(C)C(=O)NC1COC2(CCN(Cc3nccn3C)CC2)C1", "note": "(centres undefined)", "Percent Effect": -7.2},
      {"molecule": "O=C(CN1CCC(C(=O)c2cc(F)ccc2F)CC1)NC1CCCC1", "Percent Effect": -1.46},
      {"molecule": "CCN1C[C@H]2CCN(C(=O)NC3CCCC3)CC[C@H]2S1(=O)=O", "Percent Effect": -3.54},
      {"molecule": "CCC1=N[C@@]2(CC[C@@H]3CN(Cc4ccccc4F)C[C@@H]32)C(=O)N1CC", "Percent Effect": -1.17},
      {"molecule": "CN1CCC(Oc2ccc(NC(=O)c3ccccc3Br)cc2)CC1", "Percent Effect": 6},
      {"molecule": "Cc1cc(C(=O)NCC2COCc3c(C)nnn3C2)no1", "note": "(centres undefined)", "Percent Effect": -0.295},
      {"molecule": "Cc1cnc(CNC(=O)NCc2cccnc2N(C)C)s1", "Percent Effect": -2.43},
      {"molecule": "CCCNC(=O)N1CCN(Cc2cc(C)no2)CC1", "Percent Effect": 6.07},
      {"molecule": "COc1cccc2c1ccn2CCC(=O)N1CCCC(C(=O)O)C1", "note": "(centres undefined)", "Percent Effect": -9.64},
      {"molecule": "Cc1csc(CNC(=O)NCC(O)c2cccc(Cl)c2)n1", "note": "(centres undefined)", "Percent Effect": 3.48},
      {"molecule": "Cc1noc(Cl)c1CCC(=O)N1CCN(c2ncccn2)CC1", "Percent Effect": -11.1},
      {"molecule": "Cc1ccccc1-c1cncc(C2CCN(C)CC2)n1", "Percent Effect": 5.73},
      {"molecule": "Cc1ccc(CN2CCOC3(CCCN(C(=O)c4ccco4)C3)C2)s1", "note": "(centres undefined)", "Percent Effect": 5.41},
      {"molecule": "CS(=O)(=O)NCc1nnc2n1CCN(CC1CC1)C2", "Percent Effect": -0.293},
      {"molecule": "Cc1ccc(=O)n(CC2(O)CCN(Cc3cnc(C)nc3)CC2)n1", "Percent Effect": -2.96},
      {"molecule": "CN(C)S(=O)(=O)N1CCCC1CC(=O)c1cccs1", "note": "(centres undefined)", "Percent Effect": 1.74},
      {"molecule": "COc1cc(CNC2CCc3nc(C(C)C)nn3C2)cc2c1OCO2", "note": "(centres undefined)", "Percent Effect": -0.28},
      {"molecule": "CCOCC1CN(Cc2ccoc2)Cc2nn(CC3CC3)cc21", "note": "(centres undefined)", "Percent Effect": -3.52},
      {"molecule": "O=C(c1cc(COc2ccc3c(c2)OCO3)[nH]n1)N1CCCC1", "Percent Effect": -5.56},
      {"molecule": "CCCS(=O)(=O)N1CCC(NC(=O)c2cc(C)c(CC)s2)CC1", "Percent Effect": 5.94},
      {"molecule": "CCOC(=O)C1CCN(C(=O)Cn2ccc3cc(Br)ccc32)CC1", "Percent Effect": 6.29},
      {"molecule": "CCOc1cc(C)ccc1NC(=O)N(C)Cc1cnn(C)c1", "Percent Effect": 4.81},
      {"molecule": "COc1ccc(C(=O)N2CCC(Nc3ccc(C)nn3)CC2)c(F)c1", "Percent Effect": -4.21},
      {"molecule": "CC(C)CCc1noc(CN2CCCN(C(=O)c3ccco3)CC2)n1", "Percent Effect": 2.38},
      {"molecule": "Cc1noc2nc(C3CCN(Cc4ccncc4)CC3)cc(C(F)F)c12", "Percent Effect": -0.79},
      {"molecule": "COCC1CN(Cc2ccc(C)o2)Cc2cn(C)nc21", "note": "(centres undefined)", "Percent Effect": -0.965},
      {"molecule": "Cc1cnn(CCNCc2ccccc2Oc2cccnc2)c1", "Percent Effect": -5.03},
      {"molecule": "CN(CCCC#N)C1CCCN(Cc2noc(C3CC3)n2)C1", "note": "(centres undefined)", "Percent Effect": 0.68},
      {"molecule": "Cc1cc(C)nc(CCNC(=O)[C@H]2CNC[C@@H](C(=O)N3CCCC3)C2)n1", "Percent Effect": -8.33},
      {"molecule": "CCOc1cc(C)nc(N2CCN(C(=O)CC)CC2)n1", "Percent Effect": 0.836},
      {"molecule": "Cn1ccc(C(=O)N2CCCC(Cc3cccc4ncccc34)C2)n1", "note": "(centres undefined)", "Percent Effect": 4.74},
      {"molecule": "CCn1ccnc1CN1CCN(CCOc2ccccc2OC)CC1", "Percent Effect": 6.39},
      {"molecule": "O=S(=O)(N(Cc1ccccn1)C1CC1)N1CCCC1c1ccco1", "note": "(centres undefined)", "Percent Effect": 5.66},
      {"molecule": "Cn1ncc2c(=O)[nH]c(CN3CCCC3Cc3ccccc3)nc21", "note": "(centres undefined)", "Percent Effect": 9.62},
      {"molecule": "CC1CN(CC(=O)Nc2cccnc2)CCN1c1nccs1", "note": "(centres undefined)", "Percent Effect": -0.464}
    ]}
  ]
}
